# From US20040110161, “Method for detecting mutations in nucleotide sequences” (published 2004)
# B1: APC AT (dsDNA)
# DNA 1: AAGATCTTCAGCTGACCTAGTTCCAATCTTTTCTTTTAT
# DNA 2: AAATAAAAGAAAAGATTGGAACTAGGTCAGCTGAAGATC
# B2: Brc AT (dsDNA)
# DNA 1: AAATGTTATTACGGCTAATTGTGCTCACTGTACTTGGAA
# DNA 2: CATTCCAAGTACAGTGAGCACAATTAGCCGTAATAACAT
# B3: Met AT (dsDNA)
# DNA 1: AACTATAGTATTCTTTATCATACATGTCTCTGGCAAGAC
# DNA 2: TGGTCTTGCCAGAGACATGTATGATAAAGAATACTATAG
# B4: bcl AT (dsDNA)
# DNA 1: AAGGTCGCGGGATGCGGCTGGATGGGGCGTGTGCCCGGG
# DNA 2: AGCCCGGGCACACGCCCCATCCAGCCGCATCCCGCGACC
# B5: MSH AT (dsDNA)
# DNA 1: AACCTTTCTCCAAAATGGCTGGTCGTACATATGGAACAG
# DNA 2: ACCTGTTCCATATGTACGACCAGCCATTTTGGAGAAAGG
# B6: Rb AT (dsDNA)
# DNA 1: AAATAAGATCAAATAAAGGTGAATCTGAGAGCCATGCAA
# DNA 2: CCTTGCATGGCTCTCAGATTCACCTTTATTTGATCTTAT
# B7: p53 AT (dsDNA)
# DNA 1: AAAGTTCCTGCATGGGCGGCATGAACCGGAGGCCCATC
# DNA 2: AGGATGGGCCTCCGGTTCATGCCGCCCATGCAGGAACT
# Molecular target: T1, MutS (Cy5-labeled) (Escherichia coli, UniProt P23909 P23909:1-853)
# T1 sequence: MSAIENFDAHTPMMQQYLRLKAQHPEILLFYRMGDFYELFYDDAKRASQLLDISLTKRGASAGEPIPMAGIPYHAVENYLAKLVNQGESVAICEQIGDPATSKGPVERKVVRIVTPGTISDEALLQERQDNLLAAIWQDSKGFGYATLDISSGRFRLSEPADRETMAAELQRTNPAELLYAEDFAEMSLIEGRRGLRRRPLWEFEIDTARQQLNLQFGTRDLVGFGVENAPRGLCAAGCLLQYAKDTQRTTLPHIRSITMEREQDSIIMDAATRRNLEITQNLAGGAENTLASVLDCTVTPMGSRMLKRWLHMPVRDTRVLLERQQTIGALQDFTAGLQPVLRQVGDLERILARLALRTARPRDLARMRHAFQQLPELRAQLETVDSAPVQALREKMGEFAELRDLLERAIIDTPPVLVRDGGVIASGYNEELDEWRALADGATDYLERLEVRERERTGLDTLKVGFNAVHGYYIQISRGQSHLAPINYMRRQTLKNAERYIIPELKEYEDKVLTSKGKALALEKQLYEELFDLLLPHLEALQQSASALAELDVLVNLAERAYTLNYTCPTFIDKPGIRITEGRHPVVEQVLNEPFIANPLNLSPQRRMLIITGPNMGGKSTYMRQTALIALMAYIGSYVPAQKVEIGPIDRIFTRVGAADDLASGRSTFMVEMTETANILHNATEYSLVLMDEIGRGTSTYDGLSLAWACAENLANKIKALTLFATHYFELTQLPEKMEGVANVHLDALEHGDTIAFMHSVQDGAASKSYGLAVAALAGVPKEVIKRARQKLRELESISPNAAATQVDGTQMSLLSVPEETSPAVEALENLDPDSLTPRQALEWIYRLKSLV
# Test: agarose chip
# Details: tags: Cy5 nonspecific amine label; also Gene Check unlabeled in EMSA; label: 5'-biotin, 5'-Cy3
row,Binder,binding signal [fluorescence units]
1,B1,40.5
2,B2,52.4
3,B3,46.3
4,B4,51.2
5,B5,45.9
6,B6,59.6
7,B7,48.7
